Only some compounds are listed: those with a hit (about 2.9% of all), similar ones and a draw of the others.
Mcl1-Noxa inh = disrupts binding of human Mcl-1 to Noxa peptide. Q07820. TR-FRET Mcl-1/Noxa peptide binding, 2 h. inhibition, % at 21.7 µM. hit rate 1.5% among 220,000. AID 1022;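 active = compounds that cut the protein-peptide binding signal by more than 50% relative to plate controls in a single-dose test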;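 also: His-tagged Mcl-1 with rhodamine Noxa BH3 peptide and terbium anti-His antibody; 0% = Mcl-1 plus Noxa peptide wells and 100% = peptide-only wells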
14-3-3 Bad PPI = disrupts binding of bovine 14-3-3 zeta to phospho-Bad peptide; inhibition, % at 21.7 µM; P63103; AID 781; hit rate 0.71% among 220,000; TR-FRET 14-3-3zeta/Dy647-pBad peptide displacement, 1 h;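 active = inhibition above about 70%, limit read from the data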;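 also: 0% = full 14-3-3 plus peptide FRET controls and 100% = background without 14-3-3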
Bim-Mcl-1 = inhibitors of Bim-Mcl-1 interaction, human; Q07820; AID 1009; hit rate 0.1% among 190,000; inhibition, % at 10 µM; Bead-based flow cytometry, Bim peptide-Mcl-1 binding; in the data active = inhibition above about 40%;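 also: 0% = no compound tracer wells and 100% = peptide blocker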
Mcl1 Bid PPI = Mcl-1/Bid interaction inhibition; TR-FRET Mcl-1/Bid-Dy647 peptide binding, 1536-well; Q07820; AID 1021; hit rate 0.97% among 220,000; inhibition, % at 21.7 µM;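 active = compounds that cut the binding signal by more than half at the single screening dose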;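 also: His-tagged Mcl-1 with europium anti-His antibody binding Bid BH3 peptide; 0% = Mcl-1 plus peptide wells and 100% = peptide-only wells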
Pf gametocyte = inhibitors of late stage P. falciparum gametocyte viability; P. falciparum stage V gametocytes, ATP luminescence, 24 h; inhibition, % at 10.9 µM; hit rate 0.065% among 150,000;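 active = inhibition above the mean plus 3 SD of compounds within the control limits, set per campaign, cut at about 38% in these data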;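 also: 0% = DMSO wells and 100% = medium only without gametocytes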
Hck-Nef inh = human Hck-Nef kinase inhibition; Recombinant Hck-YEEI plus Nef, Z-Lyte FRET kinase assay; inhibition, % at 20 µM; hit rate 0.68% among 220,000;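 active = Hck-Nef kinase inhibition above about 50%, limit read from the data; inactive = inhibition below that limit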;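 also: 0% = DMSO with Hck plus Nef and 100% = Hck alone without Nef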
Target sequence (P08631 whole entry, looked up): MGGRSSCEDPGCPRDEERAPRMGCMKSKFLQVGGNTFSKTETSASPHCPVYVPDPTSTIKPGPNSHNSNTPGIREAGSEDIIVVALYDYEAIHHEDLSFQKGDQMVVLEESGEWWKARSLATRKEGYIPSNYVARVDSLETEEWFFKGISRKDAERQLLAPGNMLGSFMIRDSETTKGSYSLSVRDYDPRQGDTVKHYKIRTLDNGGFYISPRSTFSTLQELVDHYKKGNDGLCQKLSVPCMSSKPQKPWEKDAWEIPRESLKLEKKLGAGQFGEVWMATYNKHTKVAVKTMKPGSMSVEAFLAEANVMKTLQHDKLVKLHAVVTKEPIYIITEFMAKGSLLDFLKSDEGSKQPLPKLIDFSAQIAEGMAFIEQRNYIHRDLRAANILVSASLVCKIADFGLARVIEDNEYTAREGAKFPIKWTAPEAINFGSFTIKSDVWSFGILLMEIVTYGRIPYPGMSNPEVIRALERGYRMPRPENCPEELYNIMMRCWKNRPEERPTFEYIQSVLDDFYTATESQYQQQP
Starred values were filed as active, the others as inactive; i = inactive; . = no result shown; [ ] = remark or other dose.

SMILES	Mcl1-Noxa inh	14-3-3 Bad PPI	Bim-Mcl-1	Mcl1 Bid PPI	Pf gametocyte	Hck-Nef inh
Cc1snc(SCC(=O)c2ccc([N+](=O)[O-])cc2)c1C#N	66*	2	-6	-34	6	-56
O=S(=O)(Cc1ccc(Cl)cc1)NCc1cccnc1	-6	2	.	-8	12	6
Cc1ccc2nc(NC(=O)c3ccc(N4C(=O)CCC4=O)cc3)sc2c1	58*	0	1	0	-7	7
Cc1cc2cccc(C)c2nc1SCC(=O)NCC1CCCO1 (centres undefined)	13	-2	1	2	8	23
Cc1ccc(-c2[nH]ncc2/C=N/n2c(COc3ccccc3)nc3ccccc3c2=O)cc1	-15	19	-1	10	23	1
O=C(CN1CCN(C2CCCCC2)CC1)NCCC1=CCCCC1	33	57	3	51*	-36	1
O=S(=O)(CCc1ccncc1)Cc1ccc2c3c(cccc13)CC2	8	-1	.	-29	4	16
COc1ccccc1CNC(=O)C(=O)NCC1OCCN1S(=O)(=O)c1ccc2c(c1)OCCO2 (centres undefined)	0	0	-3	-1	.	-5
CC(=O)Nc1ccc(C2(O)COc3ccccc3O2)cc1 (centres undefined)	19	31	-7	-22	.	-1
O=C(C1CCN(c2nc3nonc3nc2N2CCCCC2)CC1)N1CCOCC1	10	-3	-3	-25	21	4
c1coc(-c2nc3ccccc3nc2-c2ccco2)c1	85*	.	9	-39	.	36
Cc1cc(C)c2c(=O)[nH]c(SCC(=O)N(C)C)nc2n1	-4	i	0	-4	-14	2
O=C(CNC(=O)c1cccs1)NCCN1CCC(Cc2ccccc2)CC1	1	-1	-3	-1	5	1
Cc1cc(C)c(NC(=O)CSc2nnc(Cc3cccn3C)n2-c2ccc(F)cc2)c(C)c1	10	-16	0	-30	.	0
CCOCCCNCc1ccc(OCc2ccccc2Cl)cc1	-1	9	-3	-17	1	6
CC(C)c1ccc(Nc2c([N+](=O)[O-])c(=O)n(C)c3ccccc23)cc1	-5	8	.	-11	-10	1
C/C(C/C(C)=C1/SC(=S)NC1=O)=C1\SC(=S)NC1=O	73*	37	-1	78*	-4	75*
O=C(NC1CCCC1)c1ccc2nc[nH]c2c1	-48	1	2	-31	-10	1
Cc1cccc(OCCCCCn2ccnc2)c1	16	70	3	51*	-7	1
CC1=NN(c2nc3ccccc3[nH]2)C(=O)C1Cc1ccccc1 (centres undefined)	-73	-7	.	-121	.	14
Cc1ccc(C(=O)OCc2nnc(-c3ccccc3)o2)o1	10	10	-4	-16	-1	0
COCCCNC(=O)C(Cc1ccccc1)NS(=O)(=O)c1ccc2c(c1)c(=O)n(C)c(=O)n2C (centres undefined)	0	29	-2	-24	2	-5
CN(C)C(=O)c1cc2cc(Br)ccc2s1	1	-7	0	-32	-12	-18
CCCCNC(=O)N1CCN(c2ccccc2OCC)CC1	0	-5	-4	-17	.	23
CCn1c(=O)cc(SCC(=O)N2CCC(C)CC2)c2ccccc21	-8	12	0	-3	.	1
SMILES	Mcl1-Noxa inh	14-3-3 Bad PPI	Bim-Mcl-1	Mcl1 Bid PPI	Pf gametocyte	Hck-Nef inh
CCN(CCNC(=O)C1CCCN(Cc2nc(-c3ccc(OC)cc3)oc2C)C1)c1ccccc1 (centres undefined)	12	86*	0	-69	-5	0
CC(C)(C)c1cc(C(=O)NCc2ccco2)ccn1	-13	-9	-3	-21	.	4
CC(C)(C)C1=CC=C(C(C)(C)C)C(=O)C1=O	89*	9	.	17	.	-20
CCOC(=O)C1CCCN(Cc2ccccc2F)C1 (centres undefined)	33	73*	-11	25	-4	0
Cc1cc(-c2csc(NCc3ccccc3)n2)c(C)n1C	69*	98*	2	4	.	65*
O=C(OCn1nnc2ccccc2c1=O)C1CCCCC1	54*	-1	0	-17	.	1
C#CCOCCOCCOCCNc1nc(N2CCN(C(=O)Cn3cc(CCCN=C(N)N)nn3)CC2)nc(N2CCN(C(=O)Cn3cc(CCCN=C(N)N)nn3)CC2)n1	42	88*	-1	58*	.	-6
O=C(N/N=C/c1cccnc1)c1cccc(S(=O)(=O)N2CCCC2)c1	1	-5	55*	-32	3	8
CCOC(=O)C1(Cc2cccc(F)c2)CCN(Cc2nc(CC)[nH]c2C)CC1	6	-4	-10	-31	-2	8
Cc1ccc(NC(=O)c2cc(N3C(=O)C=CC3=O)ccc2N2CCOCC2)cc1Cl	56*	-27	-19	11	2	-5
CCOC(=O)C1CCN(c2nc(C)cc(C)c2C#N)CC1	24	3	-3	-1	-4	7
CCOc1ccc(N(C(C)C(=O)N/N=C(\C)c2cccc(NC(=O)c3ccccc3)c2)S(C)(=O)=O)cc1 (centres undefined)	-5	-1	-1	5	-27	0
Cc1cc(N=Cc2c(O)ccc3cc(Br)ccc23)no1	84*	2	1	-23	-8	21
CCCCC(c1nnnn1Cc1ccco1)N1CCN(C(=O)c2ccco2)CC1 (centres undefined)	17	85*	0	2	.	0
Nc1nn2c(C(F)(F)F)cc(=O)[nH]c2c1N=Nc1cccc(F)c1	-5	-2	1	-30	.	21
CCOC(=O)C1=C(O)/C(=C\c2cccs2)N=C1C	7	-6	-2	-9	-26	-1
O=C(COC(=O)c1ccc(Br)o1)Nc1ccc(S(=O)(=O)N2CCCC2)cc1	44	0	-4	60*	.	1
COc1ccc2c(CC(=O)NCc3ccc4c(c3)OCO4)coc2c1	37	-1	-2	-37	.	1
COc1ccc(/C=N/NS(=O)(=O)c2ccccc2)cc1OC(=O)c1ccc(C)cc1	23	-5	0	86*	1	1
CCOC(=O)N1CCN(C(=O)c2ccc3nc(SCc4ccc(F)cc4)n(C)c3c2)CC1	11	-9	-1	-32	.	0
O=C(c1c(F)c(F)c(F)c(F)c1F)N1CCN(c2cccc(C(F)(F)F)c2)CC1	-23	4	-10	3	.	1
COc1cc(/C=C2/SC(=Nc3ccc(O)cc3)NC2=O)cc(OC)c1O	51*	1	15	-51	-12	32
C#CCOCCOCCOCCNc1nc(N2CCN(C(=O)[C@H]([C@@H](C)CC)n3cc(CCCN=C(N)N)nn3)CC2)nc(N2CCN(C(=O)[C@H]([C@@H](C)CC)n3cc(CCCN=C(N)N)nn3)CC2)n1	25	77*	0	62*	.	-3
